From PubChem BioAssay (EPA / NIEHS)
The source made the active and inactive calls. Rule for the calls: active = hit-call score of the fitted dose curve at least 0.9, where 1 is the maximum; inactive = score below 0.9.

How the values were obtained:
[1] = ATG_GRE_CIS: Attagene CIS-FACTORIAL HepG2 Assay for human Glucocorticoid Response Elements (GRE) (AID 2282947); conditions: HepG2 GRE cis-reporter, Attagene multiplex mRNA; actives raise or lower the signal
Summary of the method: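 Assay uses human hepatoma HepG2 cells transfected with cis-promoter reporter units, exposed 24 h. mRNA from reporters detected by RT-PCR plus capillary electrophoresis; DMSO serves as negative control and baseline.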

[2] = ATG_ISRE_CIS: Attagene CIS-FACTORIAL HepG2 Assay for human Interferon Regulatory Factor 1 (IRF1) binding to an Interferon-Stimulated Response Element (ISRE) (AID 2282948); conditions: HepG2 ISRE cis-reporter (Attagene), mRNA transcription readout; actives raise or lower the signal
Summary of the method: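 Cell-based cis-reporter assay; HepG2; 24 h exposure; reporter mRNA by RT-PCR plus capillary electrophoresis fluorescence; activity in either direction scored relative to DMSO.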

[3] = ATG_M_32_CIS: Attagene CIS-FACTORIAL HepG2 Assay for M32 Transcription Factor (Internal Marker) (AID 2282949); conditions: HepG2 Attagene cis-factorial M32 reporter, mRNA; actives raise or lower the signal;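 note: background control marker of the multiplexed CIS panel rather than a real target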
Summary of the method: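 Internal background marker read-out: RT-PCR/capillary electrophoresis fluorescence of reporter transcripts from transiently transfected HepG2 cells after 24 h chemical exposure. Activity fitted bidirectionally relative to DMSO negative control.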

[4] = ATG_M_06_CIS: Attagene CIS-FACTORIAL HepG2 Assay for M06 Transcription Factor (Internal Marker) (AID 2282950); conditions: HepG2 Attagene CIS-FACTORIAL M06 internal marker reporter; actives raise or lower the signal
Summary of the method: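 Internal background marker within multiplexed cis-reporter HepG2 system. Cells transiently transfected, dosed 24 h; reporter mRNA measured by RT-PCR, HpaI digestion and capillary electrophoresis. Bidirectional fit relative to DMSO.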

[5] = molecular target: Hypoxia-inducible factor 1-alpha (Homo sapiens) (UniProt Q16665); assay: ATG_HIF1a_CIS: Attagene CIS-FACTORIAL HepG2 Assay for human Hypoxia Inducible Factor 1 (HIF1A) (AID 2282951); conditions: HepG2 Attagene cis-factorial HIF1a reporter transcription; actives raise or lower the signal
Hypoxia-inducible factor 1-alpha (Homo sapiens), sequence (Q16665 whole entry, looked up, the tested form may be a part): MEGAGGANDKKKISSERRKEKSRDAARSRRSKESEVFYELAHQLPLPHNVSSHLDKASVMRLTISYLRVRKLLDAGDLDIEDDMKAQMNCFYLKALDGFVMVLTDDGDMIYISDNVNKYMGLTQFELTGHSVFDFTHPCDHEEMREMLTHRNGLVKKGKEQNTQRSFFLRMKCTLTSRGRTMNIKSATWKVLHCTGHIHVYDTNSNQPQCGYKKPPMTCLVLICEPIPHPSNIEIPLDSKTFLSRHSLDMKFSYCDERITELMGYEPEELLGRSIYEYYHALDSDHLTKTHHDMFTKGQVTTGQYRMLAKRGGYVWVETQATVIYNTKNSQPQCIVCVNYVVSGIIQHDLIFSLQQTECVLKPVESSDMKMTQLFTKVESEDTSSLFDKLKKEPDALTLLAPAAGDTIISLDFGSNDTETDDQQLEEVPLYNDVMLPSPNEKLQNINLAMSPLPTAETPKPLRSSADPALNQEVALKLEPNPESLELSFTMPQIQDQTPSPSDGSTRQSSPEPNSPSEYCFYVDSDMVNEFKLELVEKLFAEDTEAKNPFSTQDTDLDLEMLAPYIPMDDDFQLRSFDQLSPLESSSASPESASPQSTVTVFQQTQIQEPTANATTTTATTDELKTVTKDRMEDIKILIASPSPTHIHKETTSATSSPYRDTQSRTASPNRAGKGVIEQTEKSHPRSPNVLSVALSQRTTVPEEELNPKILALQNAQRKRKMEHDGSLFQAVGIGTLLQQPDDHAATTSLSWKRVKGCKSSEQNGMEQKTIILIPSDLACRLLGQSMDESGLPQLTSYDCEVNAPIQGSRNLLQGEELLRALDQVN
Summary of the method: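 Transient MRTU transfection of human HepG2 liver cells, 24 h compound treatment, then total RNA isolation, oligo(dT) reverse transcription, PCR amplification, fluorescent labelling and capillary electrophoresis of reporter fragments. Gain or loss relative to DMSO.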

[6] = molecular target: Hepatocyte nuclear factor 6 (Homo sapiens) (UniProt Q9UBC0); assay: ATG_HNF6_CIS: Attagene CIS-FACTORIAL HepG2 Assay for human Hepatocyte Nuclear Factor 6 (HNF6) (AID 2282952); conditions: HepG2 Attagene cis-factorial HNF6 reporter transcription; actives raise or lower the signal
Hepatocyte nuclear factor 6 (Homo sapiens), sequence (Q9UBC0 whole entry, looked up): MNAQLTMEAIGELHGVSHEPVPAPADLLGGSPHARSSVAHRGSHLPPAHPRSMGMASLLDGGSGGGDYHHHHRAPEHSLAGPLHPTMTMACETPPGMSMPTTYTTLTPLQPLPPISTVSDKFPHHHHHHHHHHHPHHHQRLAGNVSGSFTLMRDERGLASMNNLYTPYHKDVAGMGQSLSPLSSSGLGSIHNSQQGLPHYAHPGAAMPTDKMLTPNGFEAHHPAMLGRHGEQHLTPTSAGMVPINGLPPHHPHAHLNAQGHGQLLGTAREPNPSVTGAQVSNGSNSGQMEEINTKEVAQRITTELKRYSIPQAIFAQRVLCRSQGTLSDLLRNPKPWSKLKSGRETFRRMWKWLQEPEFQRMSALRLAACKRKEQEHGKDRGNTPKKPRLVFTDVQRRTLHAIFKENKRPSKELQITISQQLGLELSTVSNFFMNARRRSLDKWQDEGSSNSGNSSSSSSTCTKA
Summary of the method: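 Multiplexed mRNA reporter assay in transfected HepG2; 24 h dosing; RT-PCR plus capillary electrophoresis fluorescence; DMSO-referenced bidirectional curve fitting.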

[7] = molecular target: Heat shock factor protein 1 (Homo sapiens) (UniProt Q00613); assay: ATG_HSE_CIS: Attagene CIS-FACTORIAL HepG2 Assay for human Heat Shock Transcription Factor 1 (HSE) (AID 2282953); conditions: HepG2 HSE cis-reporter, Attagene RNA transcription; actives raise or lower the signal
Heat shock factor protein 1 (Homo sapiens), sequence (Q00613 whole entry, looked up): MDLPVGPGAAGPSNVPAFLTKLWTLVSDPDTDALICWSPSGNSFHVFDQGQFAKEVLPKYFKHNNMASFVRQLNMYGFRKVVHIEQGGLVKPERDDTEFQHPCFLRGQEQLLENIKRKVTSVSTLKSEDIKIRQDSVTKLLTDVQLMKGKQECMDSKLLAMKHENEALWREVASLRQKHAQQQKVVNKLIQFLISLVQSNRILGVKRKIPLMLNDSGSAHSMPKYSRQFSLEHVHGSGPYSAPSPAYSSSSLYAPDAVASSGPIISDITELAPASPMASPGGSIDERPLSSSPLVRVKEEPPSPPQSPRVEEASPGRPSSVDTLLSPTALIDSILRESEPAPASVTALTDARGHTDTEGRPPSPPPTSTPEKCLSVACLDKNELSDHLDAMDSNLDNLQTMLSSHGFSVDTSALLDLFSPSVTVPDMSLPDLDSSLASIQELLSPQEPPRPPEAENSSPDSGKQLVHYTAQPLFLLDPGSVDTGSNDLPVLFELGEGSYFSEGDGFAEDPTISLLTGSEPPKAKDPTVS
Summary of the method: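 HepG2 cells transfected with cis-promoter reporter units sensing endogenous transcription factor activity; reporter mRNA quantified 24 h post-dose by RT-PCR and capillary electrophoresis of 6-FAM-labelled products. Bidirectional fitting against DMSO.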

[8] = ATG_MRE_CIS: Attagene CIS-FACTORIAL HepG2 Assay for human Metal Responsive Element (MRE) (AID 2282954); conditions: HepG2 MRE cis-reporter transcription, Attagene multiplex; actives raise or lower the signal
Summary of the method: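 After a 24 h chemical exposure, transiently transfected HepG2 cells yield RNA whose reporter sequences are amplified, FAM-labelled and sized by capillary electrophoresis. Curves are fitted bidirectionally relative to DMSO.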

[9] = molecular target: Paired box protein Pax-6 (Homo sapiens) (UniProt P26367); assay: ATG_Pax6_CIS: Attagene CIS-FACTORIAL HepG2 Assay for human Paired Box 6 (PAX6) (AID 2282956); conditions: HepG2 CIS-FACTORIAL PAX6 reporter transcription, RNA readout; actives raise or lower the signal
Paired box protein Pax-6 (Homo sapiens), sequence (P26367 whole entry, looked up): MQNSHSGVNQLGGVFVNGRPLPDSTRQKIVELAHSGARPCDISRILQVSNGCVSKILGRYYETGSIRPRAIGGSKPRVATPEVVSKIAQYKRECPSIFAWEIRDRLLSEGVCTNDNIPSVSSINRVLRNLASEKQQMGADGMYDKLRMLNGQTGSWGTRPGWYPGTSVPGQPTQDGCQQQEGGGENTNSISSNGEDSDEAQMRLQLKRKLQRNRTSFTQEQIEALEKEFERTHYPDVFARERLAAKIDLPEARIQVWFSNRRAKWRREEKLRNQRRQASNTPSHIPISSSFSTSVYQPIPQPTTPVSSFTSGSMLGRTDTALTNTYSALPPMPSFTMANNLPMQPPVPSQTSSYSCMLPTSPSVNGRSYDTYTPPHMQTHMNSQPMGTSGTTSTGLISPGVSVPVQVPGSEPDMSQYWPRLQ
Summary of the method: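 Multiplexed cis-reporter HepG2 system; 24 h treatment; reporter mRNA read by RT-PCR/CE fluorescence; bidirectional fit vs DMSO.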

[10] = ATG_PXRE_CIS: Attagene CIS-FACTORIAL HepG2 Assay for human Pregnane X Receptor Element (PXRE) (AID 2282957); conditions: HepG2 Attagene CIS-FACTORIAL PXRE reporter, mRNA; actives raise or lower the signal
Summary of the method: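 Cells: HepG2, transiently transfected reporter units under cis promoter control. Exposure: 24 h. Detection: reporter mRNA via RT-PCR/CE fluorescence; bidirectional fitting, DMSO-referenced.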

[11] = ATG_PPRE_CIS: Attagene CIS-FACTORIAL HepG2 Assay for human Peroxisome Proliferator-activated Response Element (PPRE) (AID 2282958); conditions: HepG2 PPRE cis-element reporter, Attagene transcription factor profiling; actives raise or lower the signal
Summary of the method: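 HepG2, transient MRTU transfection (cis promoter elements, endogenous TFs). 24 h dosing. RNA → oligo(dT) RT → PCR → 6-FAM primer extension → HpaI digest → CE. Bidirectional fit vs DMSO.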

[12] = ATG_Sox_CIS: Attagene CIS-FACTORIAL HepG2 Assay for human SRY-box transcription factor (SOX) (AID 2282960); conditions: HepG2 Attagene cis-factorial SOX reporter, mRNA; actives raise or lower the signal
Summary of the method: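 Endogenous factor activity in human liver HepG2 cells carrying transfected cis-regulated reporter units. RNA taken 24 h post-dose, reverse-transcribed, PCR-amplified and sized by capillary electrophoresis. Gain or loss of signal fitted relative to DMSO.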

[13] = molecular target: Transcription factor Sp1 (Homo sapiens) (UniProt P08047); assay: ATG_Sp1_CIS: Attagene CIS-FACTORIAL HepG2 Assay for human Specificity Protein 1 (Sp1) (AID 2282961); conditions: HepG2 Sp1 cis-reporter transcription, actives raise or lower the signal
Transcription factor Sp1 (Homo sapiens), sequence (P08047 whole entry, looked up): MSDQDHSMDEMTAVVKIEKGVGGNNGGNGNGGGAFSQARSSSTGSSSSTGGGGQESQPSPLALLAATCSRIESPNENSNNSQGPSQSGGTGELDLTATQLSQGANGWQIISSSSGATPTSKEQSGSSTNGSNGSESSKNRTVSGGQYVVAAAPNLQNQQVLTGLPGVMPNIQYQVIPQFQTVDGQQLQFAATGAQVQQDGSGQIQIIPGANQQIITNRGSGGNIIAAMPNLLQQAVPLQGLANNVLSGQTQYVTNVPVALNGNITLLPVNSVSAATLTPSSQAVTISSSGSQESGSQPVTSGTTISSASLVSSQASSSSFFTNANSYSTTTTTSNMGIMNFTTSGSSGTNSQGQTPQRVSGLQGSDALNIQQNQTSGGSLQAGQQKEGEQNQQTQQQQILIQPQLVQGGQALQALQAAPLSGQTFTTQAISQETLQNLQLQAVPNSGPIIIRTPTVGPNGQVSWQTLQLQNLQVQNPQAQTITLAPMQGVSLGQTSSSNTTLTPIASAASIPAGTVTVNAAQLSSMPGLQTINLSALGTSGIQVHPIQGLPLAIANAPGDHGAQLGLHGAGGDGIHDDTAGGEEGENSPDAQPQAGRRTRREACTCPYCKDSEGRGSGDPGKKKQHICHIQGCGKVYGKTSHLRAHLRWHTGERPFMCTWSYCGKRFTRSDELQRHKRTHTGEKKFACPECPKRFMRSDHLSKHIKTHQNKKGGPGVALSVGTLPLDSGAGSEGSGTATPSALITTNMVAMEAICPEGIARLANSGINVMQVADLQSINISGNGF
Summary of the method: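 Transient MRTU-transfected HepG2, 24 h compound exposure. Total RNA → oligo(dT) RT → PCR of reporter → 6-FAM primer extension → HpaI digest → CE. Endpoint fitted both directions vs DMSO.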

[14] = ATG_SREBP_CIS: Attagene CIS-FACTORIAL HepG2 Assay for human Sterol Regulatory Element Binding (SREBP) (AID 2282962); conditions: HepG2 Attagene cis-factorial SREBP reporter, mRNA; actives raise or lower the signal
Summary of the method: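 mRNA induction of transfected cis-promoter reporters in HepG2 cells, 24 h post-dose. Detection: RT-PCR with 6-FAM-labelled products, HpaI digest, capillary electrophoresis. DMSO served as negative control and baseline.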

[15] = molecular target: Signal transducer and activator of transcription 3 (Homo sapiens) (UniProt P40763); assay: ATG_STAT3_CIS: Attagene CIS-FACTORIAL HepG2 Assay for human Signal Transducer and Activator of Transcription 3 (STAT3) (AID 2282963); conditions: HepG2, Attagene cis-factorial STAT3 reporter transcription; actives raise or lower the signal
Signal transducer and activator of transcription 3 (Homo sapiens), sequence (P40763 whole entry, looked up): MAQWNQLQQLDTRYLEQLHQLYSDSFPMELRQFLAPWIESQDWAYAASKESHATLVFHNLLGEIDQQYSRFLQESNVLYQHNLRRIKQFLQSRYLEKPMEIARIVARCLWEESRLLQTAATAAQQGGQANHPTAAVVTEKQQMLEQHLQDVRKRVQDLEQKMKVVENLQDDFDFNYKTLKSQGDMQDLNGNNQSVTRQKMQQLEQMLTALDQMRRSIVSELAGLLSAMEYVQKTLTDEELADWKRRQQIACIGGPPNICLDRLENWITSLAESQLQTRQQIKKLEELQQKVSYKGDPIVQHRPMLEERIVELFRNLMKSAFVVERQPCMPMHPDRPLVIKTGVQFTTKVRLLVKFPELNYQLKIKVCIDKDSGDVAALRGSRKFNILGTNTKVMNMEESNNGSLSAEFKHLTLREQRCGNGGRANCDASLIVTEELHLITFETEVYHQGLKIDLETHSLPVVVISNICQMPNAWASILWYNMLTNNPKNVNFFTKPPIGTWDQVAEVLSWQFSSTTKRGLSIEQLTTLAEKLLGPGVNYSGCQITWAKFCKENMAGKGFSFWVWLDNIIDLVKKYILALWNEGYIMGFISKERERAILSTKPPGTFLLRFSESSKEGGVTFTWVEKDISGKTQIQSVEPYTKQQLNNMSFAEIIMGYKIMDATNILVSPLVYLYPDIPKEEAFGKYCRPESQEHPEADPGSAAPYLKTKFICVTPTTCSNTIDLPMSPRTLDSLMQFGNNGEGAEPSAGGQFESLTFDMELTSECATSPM
Summary of the method: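 After a 24 h compound incubation, total RNA from MRTU-transfected HepG2 cells was converted to cDNA and reporter sequences PCR-amplified, labelled and profiled by capillary electrophoresis. Gain and loss of signal were referenced to DMSO.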

[16] = ATG_TA_CIS: Attagene CIS-FACTORIAL HepG2 Assay for human TA Basal Promoter (AID 2282964); conditions: HepG2 Attagene CIS-factorial TA basal promoter reporter; actives raise or lower the signal
Summary of the method: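 HepG2 cells transiently transfected with multiple reporter units under cis promoter elements, reporting endogenous transcription factor activity; this endpoint tracks the TA basal promoter as background control. Reporter mRNA after 24 h dosing measured by RT-PCR/capillary electrophoresis; bidirectional fits versus DMSO.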

[17] = ATG_TCF_b_cat_CIS: Attagene CIS-FACTORIAL HepG2 Assay for human T-Cell-Factor with beta-catenin (TCF/b-cat) (AID 2282965); conditions: HepG2 TCF/beta-catenin cis-reporter transcription, actives raise or lower the signal
Summary of the method: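 Measured: reporter mRNA in HepG2 transiently transfected with cis-promoter reporter units, 24 h after chemical addition. Fitting was bidirectional, DMSO as negative control.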

[18] = ATG_RORE_CIS: Attagene CIS-FACTORIAL HepG2 Assay for human RAR-related Orphan Receptor Element (RORE) (AID 2282959); conditions: HepG2 Attagene cis-factorial RORE reporter, mRNA; actives raise or lower the signal
Summary of the method: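 Transient MRTU transfection of human HepG2 liver cells (FuGene 6); 24 h compound exposure; TriZol RNA, oligo(dT) RT, PCR, FAM labeling, HpaI cut, CE fragment analysis. DMSO = negative control/baseline.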

[19] = ATG_PBREM_CIS: Attagene CIS-FACTORIAL HepG2 Assay for human Phenobarbital-responsive Enhancer Module (PBREM) (AID 2282955); conditions: HepG2 PBREM cis-reporter, Attagene multiplexed transcription; actives raise or lower the signal
Summary of the method: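 Endogenous transcription factors in human liver HepG2 cells drive a PBREM cis-element reporter, whose transcript level after 24 h treatment is quantified by RT-PCR with capillary electrophoresis; activity fitted in both directions against DMSO.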

Measured: AC50

O=C(Oc1ccccc1)c1ccc(O)cc1
active: [5] 176 µM
inactive: [1] | [2] | [3] | [4] | [6] | [7] | [8] | [9] | [10] | [11] | [12] | [13] | [14] | [15] | [16] | [17]

CCCCC[Si](OCC)(OCC)OCC
active: [10] 7.23 µM
inactive: [1] | [2] | [3] | [4] | [5] | [6] | [7] | [8] | [9] | [11] | [18] | [12] | [13] | [15] | [16] | [17]

O=C1CCc2ccccc2O1
inactive: [1] | [2] | [3] | [4] | [5] | [6] | [7] | [8] | [9] | [10] | [11] | [13] | [14] | [16] | [17]

[Ca+2]
inactive: [1] | [2] | [3] | [4] | [5] | [6] | [7] | [8] | [9] | [10] | [11] | [18] | [12] | [13] | [14] | [16] | [17]

CC1(C)[C@H](C(=O)OCc2cccc(Oc3ccccc3)c2)[C@@H]1C=C(Cl)Cl
active: [10] 4.97 µM
inactive: [1] | [2] | [3] | [4] | [5] | [6] | [7] | [8] | [19] | [9] | [12] | [13] | [14] | [15] | [16] | [17]

CC(O)C(C)O (stereo not given)
inactive: [1] | [2] | [3] | [4] | [5] | [6] | [7] | [8] | [19] | [9] | [10] | [11] | [18] | [12] | [13] | [14] | [15] | [16] | [17]

O=[N+]([O-])c1cc(C(F)(F)F)ccc1Cl
active: [10] 12.7 µM
inactive: [1] | [2] | [3] | [4] | [5] | [6] | [7] | [8] | [19] | [9] | [12] | [13] | [14] | [15] | [16] | [17]

CCCCCCCCCCCCCCCC(=O)O
active: [10] 25.3 µM
inactive: [1] | [2] | [3] | [4] | [5] | [6] | [7] | [8] | [19] | [9] | [13] | [14] | [15] | [16] | [17]

COC(=O)Cc1cccc2ccccc12
active: [10] 42.8 µM
inactive: [1] | [2] | [3] | [4] | [5] | [6] | [7] | [8] | [19] | [9] | [11] | [18] | [12] | [13] | [15] | [16] | [17]

FC1(F)C(F)(F)C(F)(F)C2(F)C(F)(C1(F)F)C(F)(F)C(F)(F)C1(F)C(F)(F)C(F)(F)C(F)(F)C(F)(F)C12F (stereo not given)
active: [10] 37.5 µM
inactive: [1] | [2] | [3] | [4] | [5] | [6] | [7] | [8] | [19] | [9] | [11] | [18] | [12] | [13] | [14] | [15] | [16] | [17]

NC(=O)NC1NC(=O)NC1=O (stereo not given)
inactive: [1] | [2] | [3] | [4] | [5] | [6] | [7] | [8] | [9] | [10] | [11] | [18] | [12] | [13] | [14] | [15] | [16] | [17]

CCC(=O)OCc1ccccc1
inactive: [1] | [2] | [3] | [4] | [5] | [6] | [7] | [8] | [9] | [10] | [11] | [18] | [12] | [13] | [14] | [16] | [17]

CCCCCCCCCC=O
active: [5] 19.8 µM | [11] 46.1 µM
inactive: [1] | [2] | [3] | [4] | [6] | [7] | [8] | [9] | [10] | [18] | [12] | [13] | [15] | [16] | [17]

O=[N+]([O-])c1ccc(Nc2ccc(Nc3ccccc3)c(S(=O)(=O)O)c2)c([N+](=O)[O-])c1
inactive: [1] | [2] | [3] | [4] | [5] | [6] | [19] | [9] | [12] | [13] | [14] | [15] | [16]
active: [7] 178 µM | [8] 100 µM | [10] 27 µM | [11] 49.2 µM | [18] 40.1 µM | [17] 134 µM

Nc1ccc(S(=O)(=O)O)c(N)c1
inactive: [1] | [2] | [3] | [4] | [5] | [6] | [7] | [8] | [9] | [10] | [11] | [12] | [13] | [14] | [15] | [16] | [17]
